Laboratory results taken from PubChem BioAssay AID720664 (National Center for Advancing Translational Sciences (NCATS), 2013).
Inconclusive results are not listed. Unmarked numbers belong to inactive results. The source made the active and inactive calls. The call rests on the fitted dose curve; in most records, active means well fitted inhibition curve with a large enough effect; inconclusive means small, poorly fitted or top-dose-only effect; inactive means flat fitted curve, though single readings scatter.

Molecular target: Galactokinase (Homo sapiens) (UniProt P51570)
Sequence (P51570 whole entry, looked up): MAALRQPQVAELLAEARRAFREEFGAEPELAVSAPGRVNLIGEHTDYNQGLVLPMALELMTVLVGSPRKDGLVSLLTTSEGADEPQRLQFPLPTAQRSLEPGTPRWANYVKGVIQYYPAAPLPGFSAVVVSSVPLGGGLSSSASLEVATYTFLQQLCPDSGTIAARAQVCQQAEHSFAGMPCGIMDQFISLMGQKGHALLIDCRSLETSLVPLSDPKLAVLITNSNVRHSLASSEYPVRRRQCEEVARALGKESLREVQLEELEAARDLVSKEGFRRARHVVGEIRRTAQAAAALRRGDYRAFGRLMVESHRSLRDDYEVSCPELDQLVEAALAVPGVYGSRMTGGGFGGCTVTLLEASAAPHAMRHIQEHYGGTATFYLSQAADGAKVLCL
Test: qHTS for Inhibitors of Human Galactokinase (GALK): SAR round 3
Settings: ADP detection luminescence, 1 h; series mostly up to 57.5 µM; activity change, negative = inhibition: at the top concentration
Excerpt: Inherited deficiency of galactose-1-phosphate uridyltransferase (GALT) can result in a potentially lethal disorder called Classic Galactosemia (OMIM 230400). Several lines of evidence indicate that an elevated level of galactose-1-phosphate (gal-1-p), the product of galactokinase (GALK), is a major, if not sole, pathogenic mechanism in patients with classic galactosemia. Therefore, finding inhibitors of GALK is a potential novel therapy for this inherent metabolic disease and is the long term goal of this project. Active compounds observed in the qHTS GALK assay (AID: 1868) were cherry picked and re-screened for validation. GALK (provided by Kent Lai) was assayed using ATP and D-(+)-Galactose (Sigma-Aldrich cat# G0750) as substrates. Promega ADP-Glo technology was used to detect the ADP product formed after the kinase reaction. Kinase reactions with and without GALK were used as negative and positive controls together with Protein Tyrosine Phosphatase CD45 inhibitor (EMD Bioscience cat# 540215) which is shown to inhibit GALK activity. Decrease in activity corresponds to inhibition of the enzyme, the desired outcome for this assay. NIH Molecular Libraries Probe Production Network [MLPCN] NIH Chemical Genomics Center [NCGC] Grant: MH085689-01 PI Name: Kent Lai, University of Utah
Three uL/well of ATP-buffer solution (35 uM ATP, 20mM HEPES pH8.0, 5 mM MgCl2, 60 mM NaCl, 1 mM DTT, 0.01% BSA final concentration) was dispensed into 1536-well, assay plates (Greiner, solid white medium-binding plates) with Aurora Discovery BioRAPTR Flying Reagent Dispenser (FRD; Beckton-Dickenson). Compound and control solution (23 nL) was transferred to the assay plate using the Kalypsys 1536-pin tool apparatus. One uL/well GALK-galactose solution (5 nM GALK, 100 uM galactose, 20 mM HEPES pH8.0, 5 mM MgCl2, 60 mM NaCl, 1 mM DTT, 0.01% BSA final concentration) was then added using the FRD yielding a total kinase reaction volume of 4 uL/ well. After 1 hour of room temperature incubation, 4 uL Kinase-Glo Plus reagent was added for a final assay volume of 8 uL/well. Luminescence was detected with the ViewLux plate reader (Perkin Elmer, Waltham, MA) after 2 min incubation using a 1 sec exposure time and 2x binning.

| Compound | activity change, negative = inhibition [%] | Potency |
| --- | --- | --- |
| O=C1CCCC2=C1C(c1[nH]ncc1Cl)N=C(Nc1ccn[nH]1)N2 (stereo not given) | 3.24 | – |
| O=C(Nc1ncc([S+](=O)([O-])N2CCOCC2)s1)c1cccc(Br)c1 | -2.8 | – |
| CC1=C(C(=O)NC2CC2)C(c2[nH]ncc2Cl)N=C(Nc2nc3ccccc3o2)N1 (stereo not given) | -24.1 | – |
| O=C1CCCC2CC(Nc3nc4ccccc4o3)CC(c3ccccc3)C12 (stereo not given) | -0.0792 | – |
| O=C1CCCC2=C1C1(CCSCC1)N=C(Nc1nc3ccccc3o1)N2 | – | 3.43 µM (active) |
| Cc1nc(Nc2nc3ccccc3o2)nc(-c2ccccc2Br)c1C(=O)NCc1ccccc1 | 2.91 | – |
| CC(C)CN1CC2=C(C1=O)C(c1ccccc1Cl)N=C(Nc1nc3ccccc3o1)N2 (stereo not given) | -8.14 | – |
| O=C1CCCC2=C1C(c1[nH]ncc1Cl)NC(=NCc1cccnc1)N2 (stereo not given) | -7.25 | – |
| O=C1CCCC2=C1C(c1ccccc1Br)N=C(Nc1nc3ccccc3o1)N2 (stereo not given) | – | 6.11 µM (active) |
| CC1=C(C(=O)Nc2noc3ccccc23)C(c2nn(C)cc2Cl)N=C(Nc2nc3ccccc3o2)N1 (stereo not given) | 2.33 | – |
| CC1=C(C(=O)c2ccccc2)C(c2ccccc2Cl)N=C(Nc2nc3ccccc3o2)N1 (stereo not given) | -4.91 | – |
| O=C1CCCC2=C1C(c1[nH]ncc1Cl)NC(=NCCc1cccnc1)N2 (stereo not given) | 1.96 | – |
| CCc1ccc2oc(=O)cc(CN3CCN(c4ccccc4F)CC3)c2c1 | 4.45 | – |
| O=C1CCCC2=C1C(c1[nH]ncc1Cl)N=C(Nc1nc3ccc(Cl)cc3o1)N2 (stereo not given) | -5.94 | – |
| O=C1CCCC2=C1C1(CCCC1)N=C(Nc1nc3cc4ccccc4cc3o1)N2 | 1.6 | – |
| O=C1CCCC2=C1C(c1[nH]ncc1Cl)N=C(Nc1nc3c(Br)cccc3o1)N2 (stereo not given) | -4.45 | – |
| O=C1CCCC2=C1C(c1ccccc1Cl)N=C(c1ccccn1)N2 (stereo not given) | -3.03 | – |
| Cc1noc(C)c1S(=O)(=O)Nc1ccc(C(=O)Nc2ccc(OC(F)(F)F)cc2)cc1 | 3.01 | – |
| Cc1ccc(C2N=C(Nc3nc4ccccc4o3)NC3=C2C(=O)CCC3)s1 (stereo not given) | -21.2 | – |
| O=C1CCCC2=C1C(c1[nH]ncc1Cl)NC(=NCc1ccccc1)N2 (stereo not given) | 1.45 | – |

| Compound | activity change, negative = inhibition [%] | Potency |
| --- | --- | --- |
| CN(C)c1ccc(C2N=C(Nc3nc4ccccc4o3)NC3=C2C(=O)CCC3)cc1 (stereo not given) | -0.254 | – |
| CC1=C(C(=O)Nc2nc3ccccc3s2)C(c2[nH]ncc2Cl)N=C(Nc2nc3ccccc3o2)N1 (stereo not given) | -9.72 | – |
| O=C1CCCC2=C1C(c1ccc(Cl)cc1)N=C(Nc1nc3ccccc3o1)N2 (stereo not given) | -5.92 | – |
| CC1(C)N=C(Nc2nc3ccccc3o2)NC2=C1C(=O)CCC2 | -19.7 | – |
| O=C1CCCC2=C1C(c1ccccc1)N=C(Nc1nc3ccccc3o1)N2 (stereo not given) | -25 | – |
| Cc1ccc2oc(NC3=NC(c4ccccc4Cl)C4=C(CCCC4=O)N3)nc2c1 (stereo not given) | – | 6.11 µM (active) |
| Cc1cccc(C2N=C(Nc3nc4ccccc4o3)NC3=C2C(=O)CCC3)c1 (stereo not given) | -18 | – |
| O=C1CCCC2=C1C1(CCSC1)N=C(Nc1nc3ccccc3o1)N2 (stereo not given) | – | 19.3 µM (active) |
| O=C1CCCC2=C1C(c1cccc(Oc3ccccc3)c1)N=C(Nc1nc3ccccc3o1)N2 (stereo not given) | -7.55 | – |
| O=C1CCCC2=C1C(c1[nH]ncc1Cl)N=C(c1nc3ccccc3o1)N2 (stereo not given) | 1.55 | – |
| O=C(Nc1nnc(S(=O)(=O)N2CCOCC2)s1)c1cccc(Br)c1 | -11.9 | – |
| Cc1nc(CN=C2NC3=C(C(=O)CCC3)C(c3[nH]ncc3Cl)N2)cs1 (stereo not given) | -0.394 | – |
| O=C1CCCC2=C1C1(CCCC1)N=C(Nc1nc3cc(-c4ccccc4)ccc3o1)N2 | -10.9 | – |
| Cn1ncc(Cl)c1C1N=C(Nc2nc3ccccc3o2)NC2=C1C(=O)CCC2 (stereo not given) | -5.52 | – |
| Cc1cccc2oc(NC3=NC(c4[nH]ncc4Cl)C4=C(CCCC4=O)N3)nc12 (stereo not given) | – | inactive |
| Cc1ccc2oc(NC3=NC(c4[nH]ncc4Cl)C4=C(CCCC4=O)N3)nc2c1 (stereo not given) | 0.986 | – |
| O=C1CCCC2=C1C(c1ccccc1Cl)N=C(Nc1ncc(-c3ccccc3)o1)N2 (stereo not given) | 8.02 | – |
| O=C1CCCC2=C1C(c1cccc(Cl)c1)N=C(Nc1nc3ccccc3o1)N2 (stereo not given) | -2.3 | – |
| O=C1CC(c2ccccc2)CC2=C1C1(CCCC1)N=C(Nc1nc3ccccc3o1)N2 (stereo not given) | -1.13 | – |
| O=C1CCCC2=C1C(c1ccncc1)N=C(Nc1nc3ccccc3o1)N2 (stereo not given) | -5.76 | – |
